# According to the supplement of paper PMC10849652:
# The full data set covers some 7,900 targets. This sample favours those with a hit. About 0.6% of all pairs of compound and target were hits. Unmarked numbers belong to inactive results.
# Compound: FC(F)(F)c1ccc(/C=C/c2nc(COc3ccc(CCCCn4ccnn4)cc3)co2)cc1 [mubritinib]
# Assay: log2 fold change, soluble protein after heating vs DMSO (PISA); higher = thermal stabilisation; K562 cells, 10 uM, 30 min; active = over 0.2 and 3.5 SD of the protein, either way, in both replicates (recomputed)
# Method in brief: (§1)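 K562 cells (2×10^6 cells/mL) were treated with 10 μM compound for 30 min, and aliquots were heated for 3 min over 48°C-58°C. Pooled aliquots were extracted in PBS with 0.5% NP-40 at 4°C, and the supernatant after 21,000xg for 90 min was measured by TMTpro 16plex LC-MS/MS with channel sums equalised. Reported thermal stability, relative to control samples and from duplicates, is a log2 fold change.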
# Sequence of UniProt Q9UH92 (Q9UH92 whole entry, looked up): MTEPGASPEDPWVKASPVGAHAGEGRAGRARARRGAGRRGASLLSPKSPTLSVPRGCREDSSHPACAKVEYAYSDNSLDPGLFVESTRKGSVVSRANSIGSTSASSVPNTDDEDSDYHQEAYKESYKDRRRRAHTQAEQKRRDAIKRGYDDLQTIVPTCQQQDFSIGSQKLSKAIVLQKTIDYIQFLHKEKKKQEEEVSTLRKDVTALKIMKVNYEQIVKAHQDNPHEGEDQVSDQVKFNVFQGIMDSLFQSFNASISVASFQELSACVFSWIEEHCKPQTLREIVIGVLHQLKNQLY
# Sequence of UniProt Q9Y6R0 (Q9Y6R0 whole entry, looked up): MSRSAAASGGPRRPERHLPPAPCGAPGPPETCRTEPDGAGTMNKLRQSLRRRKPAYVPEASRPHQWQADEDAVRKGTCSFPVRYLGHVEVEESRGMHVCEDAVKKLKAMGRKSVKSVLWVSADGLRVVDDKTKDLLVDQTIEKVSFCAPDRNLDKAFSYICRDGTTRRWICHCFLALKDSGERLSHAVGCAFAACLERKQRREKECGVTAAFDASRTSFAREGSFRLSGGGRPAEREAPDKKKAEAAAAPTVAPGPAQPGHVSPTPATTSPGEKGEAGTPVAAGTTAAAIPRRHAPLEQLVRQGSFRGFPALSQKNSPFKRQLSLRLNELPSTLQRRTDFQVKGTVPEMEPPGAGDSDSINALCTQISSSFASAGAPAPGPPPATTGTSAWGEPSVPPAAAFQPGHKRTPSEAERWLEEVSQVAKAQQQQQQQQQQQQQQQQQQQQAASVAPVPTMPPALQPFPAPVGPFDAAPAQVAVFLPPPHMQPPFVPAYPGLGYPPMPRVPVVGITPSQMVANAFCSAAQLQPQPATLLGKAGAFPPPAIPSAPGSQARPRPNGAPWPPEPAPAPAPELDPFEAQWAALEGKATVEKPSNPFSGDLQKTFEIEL
# Sequence of UniProt O43913 (O43913 whole entry, looked up): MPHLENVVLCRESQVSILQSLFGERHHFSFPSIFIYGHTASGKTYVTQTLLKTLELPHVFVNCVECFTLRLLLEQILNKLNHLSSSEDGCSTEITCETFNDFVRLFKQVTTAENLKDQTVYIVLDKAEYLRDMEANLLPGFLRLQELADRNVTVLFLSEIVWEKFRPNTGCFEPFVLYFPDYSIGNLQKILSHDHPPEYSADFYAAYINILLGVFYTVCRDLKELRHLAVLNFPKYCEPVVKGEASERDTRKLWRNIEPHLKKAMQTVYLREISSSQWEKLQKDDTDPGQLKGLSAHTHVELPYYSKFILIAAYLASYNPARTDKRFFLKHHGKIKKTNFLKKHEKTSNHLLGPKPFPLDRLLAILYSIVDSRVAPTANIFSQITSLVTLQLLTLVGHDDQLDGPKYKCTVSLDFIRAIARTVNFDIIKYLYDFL
# Sequence of UniProt O60890 (O60890 whole entry, looked up): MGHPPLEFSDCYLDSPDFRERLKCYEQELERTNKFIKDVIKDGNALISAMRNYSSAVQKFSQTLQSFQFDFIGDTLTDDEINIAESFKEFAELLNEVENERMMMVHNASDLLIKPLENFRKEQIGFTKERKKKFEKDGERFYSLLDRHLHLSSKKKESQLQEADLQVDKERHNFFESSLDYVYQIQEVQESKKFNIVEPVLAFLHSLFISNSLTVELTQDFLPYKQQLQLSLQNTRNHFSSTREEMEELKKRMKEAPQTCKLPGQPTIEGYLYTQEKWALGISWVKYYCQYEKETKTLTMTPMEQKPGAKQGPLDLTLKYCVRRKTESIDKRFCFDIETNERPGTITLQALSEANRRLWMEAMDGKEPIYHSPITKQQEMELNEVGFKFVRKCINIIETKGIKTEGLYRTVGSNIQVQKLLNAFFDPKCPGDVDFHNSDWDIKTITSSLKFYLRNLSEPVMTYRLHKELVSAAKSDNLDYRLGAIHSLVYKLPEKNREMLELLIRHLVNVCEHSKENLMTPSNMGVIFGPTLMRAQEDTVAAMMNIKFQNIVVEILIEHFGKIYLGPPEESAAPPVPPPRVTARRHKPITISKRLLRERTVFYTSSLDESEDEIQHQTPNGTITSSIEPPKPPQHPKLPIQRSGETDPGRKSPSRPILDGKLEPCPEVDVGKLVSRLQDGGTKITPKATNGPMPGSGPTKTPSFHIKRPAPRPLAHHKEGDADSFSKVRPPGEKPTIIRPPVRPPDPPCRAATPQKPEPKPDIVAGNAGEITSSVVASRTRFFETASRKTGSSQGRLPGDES
# Sequence of UniProt O75438 (O75438 whole entry, looked up): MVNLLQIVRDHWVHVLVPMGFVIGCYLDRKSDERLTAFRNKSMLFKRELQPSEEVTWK
# Sequence of UniProt Q92692 (Q92692 whole entry, looked up): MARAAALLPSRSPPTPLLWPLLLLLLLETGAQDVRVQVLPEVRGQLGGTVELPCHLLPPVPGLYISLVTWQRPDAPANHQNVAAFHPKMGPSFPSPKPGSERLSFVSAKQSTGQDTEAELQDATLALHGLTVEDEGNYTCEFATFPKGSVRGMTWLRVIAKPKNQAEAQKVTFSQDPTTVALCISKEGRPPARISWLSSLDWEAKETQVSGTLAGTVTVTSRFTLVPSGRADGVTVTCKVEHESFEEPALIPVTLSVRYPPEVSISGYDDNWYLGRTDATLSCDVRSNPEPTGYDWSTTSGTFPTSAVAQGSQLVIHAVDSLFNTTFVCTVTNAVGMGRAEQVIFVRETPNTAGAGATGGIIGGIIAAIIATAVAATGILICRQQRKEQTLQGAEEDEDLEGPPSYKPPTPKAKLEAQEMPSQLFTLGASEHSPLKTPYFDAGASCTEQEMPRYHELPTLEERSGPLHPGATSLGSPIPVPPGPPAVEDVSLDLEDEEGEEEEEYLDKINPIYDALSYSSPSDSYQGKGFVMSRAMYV
# Sequence of UniProt Q68DK7 (Q68DK7 whole entry, looked up): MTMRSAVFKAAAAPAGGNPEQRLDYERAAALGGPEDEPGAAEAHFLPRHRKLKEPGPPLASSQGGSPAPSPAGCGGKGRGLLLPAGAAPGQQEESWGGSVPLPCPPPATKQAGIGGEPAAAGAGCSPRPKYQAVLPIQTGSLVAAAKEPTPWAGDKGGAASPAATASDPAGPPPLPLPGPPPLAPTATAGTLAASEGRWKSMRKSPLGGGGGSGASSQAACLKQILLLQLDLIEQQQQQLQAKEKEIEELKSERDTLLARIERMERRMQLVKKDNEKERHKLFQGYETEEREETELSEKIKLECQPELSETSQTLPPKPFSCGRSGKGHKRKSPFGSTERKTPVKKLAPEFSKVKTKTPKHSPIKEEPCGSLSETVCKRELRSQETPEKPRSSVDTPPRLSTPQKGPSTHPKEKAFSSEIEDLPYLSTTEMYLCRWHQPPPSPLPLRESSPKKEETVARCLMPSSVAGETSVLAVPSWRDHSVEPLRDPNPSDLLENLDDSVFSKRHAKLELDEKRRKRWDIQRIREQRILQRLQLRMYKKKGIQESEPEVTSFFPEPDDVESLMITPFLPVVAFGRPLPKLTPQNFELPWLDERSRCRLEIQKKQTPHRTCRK
# Sequence of UniProt Q9H6N6 (Q9H6N6 whole entry, looked up): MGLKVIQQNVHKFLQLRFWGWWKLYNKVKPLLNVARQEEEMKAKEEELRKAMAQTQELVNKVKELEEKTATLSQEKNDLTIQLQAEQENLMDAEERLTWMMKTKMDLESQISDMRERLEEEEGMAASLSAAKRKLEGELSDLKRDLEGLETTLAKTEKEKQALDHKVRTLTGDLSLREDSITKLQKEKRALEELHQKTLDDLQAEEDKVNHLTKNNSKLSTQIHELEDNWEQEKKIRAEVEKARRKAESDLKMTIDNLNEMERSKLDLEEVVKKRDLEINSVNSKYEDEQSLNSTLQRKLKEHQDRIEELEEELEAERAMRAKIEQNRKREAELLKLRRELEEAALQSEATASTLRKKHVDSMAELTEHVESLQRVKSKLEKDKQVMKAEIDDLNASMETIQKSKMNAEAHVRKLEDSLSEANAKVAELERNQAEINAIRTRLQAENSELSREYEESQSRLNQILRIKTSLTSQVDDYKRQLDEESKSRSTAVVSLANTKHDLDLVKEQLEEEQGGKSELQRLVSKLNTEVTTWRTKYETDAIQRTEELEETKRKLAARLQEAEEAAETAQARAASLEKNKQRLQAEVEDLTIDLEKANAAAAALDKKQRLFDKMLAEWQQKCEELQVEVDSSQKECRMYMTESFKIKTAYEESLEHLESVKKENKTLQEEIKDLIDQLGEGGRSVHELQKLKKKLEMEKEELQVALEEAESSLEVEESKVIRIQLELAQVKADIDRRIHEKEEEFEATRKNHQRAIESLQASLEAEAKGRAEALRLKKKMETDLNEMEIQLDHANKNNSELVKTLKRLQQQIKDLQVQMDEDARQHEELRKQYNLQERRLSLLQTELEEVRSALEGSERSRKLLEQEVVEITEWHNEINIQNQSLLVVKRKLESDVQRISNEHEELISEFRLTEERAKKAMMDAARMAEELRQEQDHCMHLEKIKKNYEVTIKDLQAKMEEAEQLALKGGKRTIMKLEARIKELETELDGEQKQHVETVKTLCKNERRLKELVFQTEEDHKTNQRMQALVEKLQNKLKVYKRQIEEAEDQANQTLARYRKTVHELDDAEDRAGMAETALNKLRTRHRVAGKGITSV
# Sequence of UniProt P25208 (P25208 whole entry, looked up): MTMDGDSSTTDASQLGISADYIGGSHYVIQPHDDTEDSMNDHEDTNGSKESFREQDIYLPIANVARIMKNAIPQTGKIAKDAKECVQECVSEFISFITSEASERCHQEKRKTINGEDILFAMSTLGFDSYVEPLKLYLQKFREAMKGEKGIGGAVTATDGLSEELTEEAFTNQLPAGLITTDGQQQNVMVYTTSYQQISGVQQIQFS
# Sequence of UniProt P40261 (P40261 whole entry, looked up): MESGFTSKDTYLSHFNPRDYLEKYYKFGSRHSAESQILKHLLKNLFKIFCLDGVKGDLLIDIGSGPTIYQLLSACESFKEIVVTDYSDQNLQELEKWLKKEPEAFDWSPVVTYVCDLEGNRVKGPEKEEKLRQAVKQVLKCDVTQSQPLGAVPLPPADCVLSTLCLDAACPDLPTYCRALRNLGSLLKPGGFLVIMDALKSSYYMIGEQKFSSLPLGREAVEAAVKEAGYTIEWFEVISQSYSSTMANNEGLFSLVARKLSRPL
row,Target,log2 fold change
1,MYH16 (UniProt Q9H6N6),-0.025
2,ORC5 (UniProt O43913),0.045
3,MSL1 (UniProt Q68DK7),0.148
4,NDUFB1 (UniProt O75438),0.022
5,NUMBL (UniProt Q9Y6R0),0.28
6,NUP98 (UniProt P52948),0
7,NECTIN2 isoform 2 (UniProt Q92692),-0.049
8,MRPS16 (UniProt Q9Y3D3),0.16
9,MLX (UniProt Q9UH92),-0.061
10,OPHN1 (UniProt O60890),0.035

# Compound: NC(=O)Nc1cc(-c2cccc(F)c2)sc1C(=O)N[C@H]1CCCNC1
# Assay: as above
# Method in brief: as §1
row,Target,log2 fold change
1,NIPSNAP3B (UniProt Q9BS92),0.279
2,NFYB (UniProt P25208),-0.022
3,MYLK (UniProt Q15746),-0.063
4,NAGPA (UniProt Q9UK23),0.051
5,NNMT (UniProt P40261),0.013
6,NUP160 (UniProt Q12769),0.031
7,NPM3 (UniProt O75607),0.029
8,P4HA2 (UniProt O15460),-0.034
9,NRDC isoform 2 (UniProt O43847),-0.01
10,"NA, A0A2R8Y3M9",-0.104
11,MRFAP1 (UniProt Q9Y605),0.134
12,NCBP2AS2 (UniProt Q69YL0),-0.21
13,OAT (UniProt P04181),-0.051
14,MON1A (UniProt Q86VX9),0.016
15,NDFIP1 (UniProt Q9BT67),0.104
16,NME2P1 (UniProt O60361),0.07
17,MYH16 (UniProt Q9H6N6),0.467
18,ORC5 (UniProt O43913),-0.322
19,MSL1 (UniProt Q68DK7),-0.032
20,NDUFB1 (UniProt O75438),0.053
21,NUMBL (UniProt Q9Y6R0),-0.101
22,MTFR1L (UniProt Q9H019),-0.069
23,NUP98 (UniProt P52948),0.018
24,NECTIN2 isoform 2 (UniProt Q92692),0.072
25,MRPS16 (UniProt Q9Y3D3),0.026
26,MLX (UniProt Q9UH92),0.144
27,OPHN1 (UniProt O60890),0.073

# Compound: NC(=O)c1cnc(N[C@@H]2CCCC[C@@H]2N)nc1Nc1cccc(-n2nccn2)c1
# Assay: as above
# Method in brief: as §1
row,Target,log2 fold change
1,NMU (UniProt P48645),-0.023
2,NIPSNAP3B (UniProt Q9BS92),0.011
3,NFYB (UniProt P25208),0.102
4,NAP1L1 (UniProt B7Z9C2),-0.124
5,NAGPA (UniProt Q9UK23),-0.045
6,NNMT (UniProt P40261),-0.04
7,NKAP (UniProt Q8N5F7),-0.043
8,MMADHC (UniProt Q9H3L0),0.035
9,OGFOD2 (UniProt Q6N063),0.005
10,OVCA2 (UniProt Q8WZ82),-0.067
11,NUP160 (UniProt Q12769),-0.058
12,NPM3 (UniProt O75607),0.02
13,"NA, A0A494C071",-0.484
14,MT-ND2 (UniProt P03891),0.146
15,NRDC isoform 2 (UniProt O43847),-0.044
16,"NA, A0A2R8Y3M9",-0.17
17,MRFAP1 (UniProt Q9Y605),0.01
18,NCBP2AS2 (UniProt Q69YL0),-0.161

row,Target,log2 fold change
1,OAT (UniProt P04181),-0.076
2,NDFIP1 (UniProt Q9BT67),-0.16
3,NME2P1 (UniProt O60361),-0.146
4,MOB3B (UniProt Q86TA1),-0.082
5,MYO19 (UniProt Q96H55),-0.112
6,MYH16 (UniProt Q9H6N6),0.051
7,ORC5 (UniProt O43913),-0.188
8,MSL1 (UniProt Q68DK7),-0.085
9,NDUFB1 (UniProt O75438),-0.114
10,NUMBL (UniProt Q9Y6R0),0.016
11,NELFCD (UniProt Q8IXH7),-0.005
12,MTFR1L (UniProt Q9H019),-0.079
13,NUP98 (UniProt P52948),-0.086
14,NECTIN2 isoform 2 (UniProt Q92692),0.171
15,MRPS16 (UniProt Q9Y3D3),-0.04
16,MLX (UniProt Q9UH92),-0.115
17,OPHN1 (UniProt O60890),-0.134
